Results filed as inconclusive are left out. Activity calls are given as the source filed them. How the source made its calls, unless noted: active means hit-call score of the fitted dose curve at least 0.9, where 1 is the maximum; inconclusive means response in the unintended direction; inactive means score below 0.9.
How the values were obtained:
[1] = TOX21_p53_BLA_p2_viability: Viability Assessment in the Tox21 HCT-116 p53 Agonism Beta-lactamase Assay, Phase 2 (AID 2283591);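 further: actives lower the ATP signal meaning cytotoxicity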
Outline: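 Cytotoxicity readout: CellTiter-Glo ATP luminescence, 30 min at room temperature, after the beta-lactamase read. Cells were HCT116 exposed 16 h at 37C to compounds pin-transferred at 217-fold dilution from DMSO stocks.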

[2] = molecular target: Cellular tumor antigen p53 (Homo sapiens) (UniProt P04637); test: TOX21_p53_BLA_p2_ratio: Tox21 HCT-116 p53 Agonism Beta-lactamase Assay, Ratio, Phase 2 (AID 2283592)
Cellular tumor antigen p53 (Homo sapiens), sequence (P04637 whole entry, looked up): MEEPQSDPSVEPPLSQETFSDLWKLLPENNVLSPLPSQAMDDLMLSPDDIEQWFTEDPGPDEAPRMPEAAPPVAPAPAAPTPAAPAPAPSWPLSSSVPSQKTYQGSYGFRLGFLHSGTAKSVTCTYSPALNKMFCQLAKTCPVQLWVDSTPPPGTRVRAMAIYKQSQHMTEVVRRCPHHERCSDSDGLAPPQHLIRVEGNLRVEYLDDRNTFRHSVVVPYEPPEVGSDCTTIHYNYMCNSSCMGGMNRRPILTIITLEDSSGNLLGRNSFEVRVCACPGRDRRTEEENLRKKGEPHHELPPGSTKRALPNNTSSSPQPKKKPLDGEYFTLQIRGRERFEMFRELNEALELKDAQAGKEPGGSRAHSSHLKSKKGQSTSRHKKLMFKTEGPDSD
Outline: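 HCT-116 cells with p53-responsive beta-lactamase reporter, 4000 cells/well, preincubated 5 h, then compound in DMSO (217-fold dilution) for 16 h at 37C. CCF4-AM substrate 2 h at room temperature; 460/530 nm emission ratio fitted upward versus DMSO.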

[3] = TOX21_p53_BLA_p3_viability: Viability Assessment in the Tox21 HCT-116 p53 Agonism Beta-lactamase Assay, Phase 3 (AID 2283593);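 further: cells exposed to compound for 16 h before reading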
Outline: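 Cellular ATP was quantified by CellTiter-Glo luminescence, read after 30 min at room temperature. Beforehand, HCT116 cells (4000/well) received compound 5 h post-seeding, 217-fold diluted from DMSO, then incubated 16 h at 37C.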

[4] = molecular target: Cellular tumor antigen p53 (Homo sapiens) (UniProt P04637); test: TOX21_p53_BLA_p3_ratio: Tox21 HCT-116 p53 Agonism Beta-lactamase Assay, Ratio, Phase 3 (AID 2283596)
Outline: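 HCT116 p53-bla cells (4000/well) given compound in DMSO (217-fold dilution) after 5 h, incubated 16 h at 37C. CCF4-AM substrate 2 h at room temperature; 460/530 nm emission ratio, gain fitted against DMSO.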

[5] = TOX21_p53_BLA_p4_viability: Viability Assessment in the Tox21 HCT-116 p53 Agonism Beta-lactamase Assay, Phase 4 (AID 2283597);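 further: hits lower the luminescence signal meaning cytotoxicity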
Outline: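 HCT-116 p53-bla cells, 4000/well, dosed after 5 h attachment and incubated 16 h at 37 °C, 5% CO2. Viability from CellTiter-Glo ATP luminescence after 30 min at room temperature, taken after the beta-lactamase read; loss of signal indicates cytotoxicity.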

[6] = molecular target: Cellular tumor antigen p53 (Homo sapiens) (UniProt P04637); test: TOX21_p53_BLA_p5_ratio: Tox21 HCT-116 p53 Agonism Beta-lactamase Assay, Ratio, Phase 5 (AID 2283599)
Outline: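 Beta-lactamase reporter ratio (blue 460 nm over green 530 nm, 405 nm excitation) after 2 h CCF4-AM loading, in HCT-116 cells exposed 16 h at 37 C to compounds pinned at 217-fold dilution. Increases relative to DMSO baseline scored.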

[7] = molecular target: Cellular tumor antigen p53 (Homo sapiens) (UniProt P04637); test: TOX21_p53_BLA_p4_ratio: Tox21 HCT-116 p53 Agonism Beta-lactamase Assay, Ratio, Phase 4 (AID 2283601)
Outline: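 Signal is the blue/green (460nm/530nm) ratio of cleaved versus uncleaved CCF4-AM substrate, read after 2 h substrate loading. Cells were HCT116 carrying the p53-responsive beta-lactamase reporter, dosed 16 h at 37C, 5% CO2; CellTiter-Glo measured in parallel.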

PGR (gene 5241) [8] = molecular target: PGR (gene 5241) (UniProt P06401); test: TOX21_PR_BLA_Followup_Antagonist_ratio: Tox21 HEK293 Progesterone Receptor (PR) Antagonism Beta-lactamase Follow-Up Assay, Ratio (AID 2283934)
PGR (gene 5241), sequence (P06401 whole entry, looked up, the tested form may be a part): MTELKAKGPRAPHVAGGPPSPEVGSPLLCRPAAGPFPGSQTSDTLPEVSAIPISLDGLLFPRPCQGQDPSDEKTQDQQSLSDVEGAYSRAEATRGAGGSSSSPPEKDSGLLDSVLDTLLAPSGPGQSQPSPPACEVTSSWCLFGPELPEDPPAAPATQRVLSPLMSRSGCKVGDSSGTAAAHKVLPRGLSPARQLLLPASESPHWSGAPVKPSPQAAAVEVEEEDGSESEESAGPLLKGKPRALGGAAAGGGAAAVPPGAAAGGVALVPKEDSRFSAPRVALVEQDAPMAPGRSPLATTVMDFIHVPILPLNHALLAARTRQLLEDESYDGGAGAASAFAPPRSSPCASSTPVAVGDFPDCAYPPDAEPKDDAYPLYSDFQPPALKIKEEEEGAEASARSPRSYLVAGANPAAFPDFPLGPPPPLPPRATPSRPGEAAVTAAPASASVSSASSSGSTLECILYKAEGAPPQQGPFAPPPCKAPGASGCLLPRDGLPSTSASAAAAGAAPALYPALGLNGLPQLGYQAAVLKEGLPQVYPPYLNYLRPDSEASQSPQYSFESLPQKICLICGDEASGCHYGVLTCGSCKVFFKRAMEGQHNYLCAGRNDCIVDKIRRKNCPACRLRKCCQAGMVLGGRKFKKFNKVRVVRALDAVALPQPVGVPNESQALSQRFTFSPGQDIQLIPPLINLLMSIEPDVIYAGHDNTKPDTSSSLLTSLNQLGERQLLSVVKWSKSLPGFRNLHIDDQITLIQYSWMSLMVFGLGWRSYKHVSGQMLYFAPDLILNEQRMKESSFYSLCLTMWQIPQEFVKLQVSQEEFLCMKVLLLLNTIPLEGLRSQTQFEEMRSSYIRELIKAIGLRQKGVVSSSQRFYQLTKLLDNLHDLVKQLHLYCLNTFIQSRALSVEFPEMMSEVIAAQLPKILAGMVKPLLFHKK
Outline: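 PR-UAS-bla HEK293T cells in medium with 2% charcoal-stripped FBS were treated with compounds plus 1 nM (final) promegestone (R5020) for 16 hr at 37C. LiveBLAzer B/G FRET substrate was then added for 2 h at room temperature; signal is cleaved/uncleaved substrate ratio versus DMSO.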

[9] = TOX21_PR_BLA_Followup_Agonist_viability: Viability Assessment in the Tox21 HEK293 Progesterone Receptor (PR) Agonism Beta-lactamase Follow-Up Assay (AID 2283935);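 further: signal loss means lower viability so actives are cytotoxic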
Outline: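 PR-UAS-bla HEK293T cells in 2% charcoal-stripped FBS medium, compound added after 6 hr plating, 16 hr at 37C/5% CO2. After bla FRET read, CellTiter-Glo added; luminescence read after 30 min at room temperature; signal loss marks cytotoxicity.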

[10] = TOX21_PR_BLA_Followup_Antagonist_viability: Viability Assessment in the Tox21 HEK293 Progesterone Receptor (PR) Antagonism Beta-lactamase Follow-Up Assay (AID 2283936);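 further: hits lower the luminescence signal meaning cytotoxicity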
Outline: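 PR-UAS-bla HEK293T cells (3,000/well, 2% charcoal-stripped FBS) given compound plus R5020 agonist, 16 h at 37C. CellTiter-Glo added after bla read, 30 min at room temperature; luminescence loss indicates cytotoxicity.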

PGR (gene 5241) [11] = molecular target: PGR (gene 5241) (UniProt P06401); test: TOX21_PR_LUC_Followup_Antagonist: Tox21 HEK293 Progesterone Receptor (PR) Antagonism Luciferase Follow-Up Assay (AID 2283938);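 further: curve fitted upward as signal gain over DMSO baseline despite antagonist label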
Outline: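 HEK293-PR-A-luc cells, 3,000/well, preincubated 5 h at 37C before compound addition in DMSO; 16 h compound exposure at 37C. ONE-Glo luciferase luminescence read after 30 min at room temperature, fitted relative to DMSO baseline.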

[12] = TOX21_PR_LUC_Followup_Antagonist_viability: Viability Assessment in the Tox21 HEK293 Progesterone Receptor (PR) Antagonism Luciferase Follow-Up Assay (AID 2283940)
Outline: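 HEK293-PR-A-luc cells, precultured 5 days in assay medium with 10% charcoal-stripped FBS, were seeded at 3,000 cells/well, treated with compounds in DMSO for 16 h at 37C, and viability was read as cellular ATP by CellTiter-Glo luminescence.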

[13] = TOX21_PR_LUC_Followup_Agonist_viability: Viability Assessment in the Tox21 HEK293 Progesterone Receptor (PR) Agonism Luciferase Follow-Up Assay (AID 2283941);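 further: loss of signal means cytotoxicity so actives lower viability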
Outline: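 HEK293-PR-A-luc cells, pre-cultured 5 days in 10% charcoal-stripped FBS, were seeded at 3,000 cells/well, rested 5 h at 37C, then given compound in DMSO for 16 h at 37C. Cellular ATP was read by CellTiter-Glo luminescence; signal loss indicates cytotoxicity.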

[14] = molecular target: Thyroid hormone receptor alpha (Rattus norvegicus) + Thyroid hormone receptor beta (Rattus norvegicus) (UniProt P18113+P63059); test: TOX21_TR_LUC_GH3_Antagonist_Followup: Tox21 GH3 Thyroid Hormone Receptor Antagonism Luciferase Follow-Up Assay (AID 2283942)
Outline: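 Confirmatory qHTS, antagonist mode: T3 (1.0 nM final) + test cpd, 15 conc, 92 uM–5nM final, GH3 rat pituitary line, 24 h, 37C. Luc reporter, RLU vs DMSO.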

THRB (gene 7068) [15] = molecular target: THRB (gene 7068) (UniProt P10828); test: TOX21_TRB_BLA_Antagonist_Followup_ratio: Tox21 Thyroid Hormone Receptor beta Antagonism Beta-lactamase (BLA) Follow-Up Assay, Ratio (AID 2283958)
THRB (gene 7068), sequence (P10828 whole entry, looked up, the tested form may be a part): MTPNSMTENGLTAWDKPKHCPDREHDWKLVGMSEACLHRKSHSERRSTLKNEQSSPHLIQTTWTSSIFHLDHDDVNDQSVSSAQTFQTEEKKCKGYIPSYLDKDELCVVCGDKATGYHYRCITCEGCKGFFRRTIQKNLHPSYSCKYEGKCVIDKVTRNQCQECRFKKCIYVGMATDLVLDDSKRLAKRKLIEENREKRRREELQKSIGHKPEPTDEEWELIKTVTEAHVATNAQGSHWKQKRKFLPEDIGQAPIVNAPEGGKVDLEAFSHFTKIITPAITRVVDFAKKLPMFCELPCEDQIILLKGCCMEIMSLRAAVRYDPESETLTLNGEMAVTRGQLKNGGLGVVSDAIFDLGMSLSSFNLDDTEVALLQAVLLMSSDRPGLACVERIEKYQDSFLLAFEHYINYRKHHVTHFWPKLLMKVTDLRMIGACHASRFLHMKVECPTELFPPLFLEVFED
Outline: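 GAL4-DBD/human TRβ-LBD fusion in GeneBLAzer UAS-bla HEK293T cells, 3,000 cells/well in phenol red-free DMEM with 2% charcoal-stripped FBS; compounds at 11 concentrations in triplicate, 18 h at 37C. CCF4-AM substrate 2 h, 460:530 nm ratio relative to DMSO.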

THRB (gene 7068) [16] = molecular target: THRB (gene 7068) (UniProt P10828); test: TOX21_TRB_COA_Antagonist_Followup_ratio: Tox21 Thyroid Hormone Receptor beta Antagonism through Coactivator Recruitment Follow-Up Assay, Ratio (AID 2283967)
Outline: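 Test compound was incubated with 5.0 nM GST-TRβ LBD in 0.10% BSA. Then 200 nM fluorescein-SRC-2 peptide and 2 nM terbium anti-GST antibody were added. TR-FRET (520:495 nm) was measured and normalized to DMSO and T3 controls.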

[17] = molecular target: Retinoic acid receptor RXR-alpha (Homo sapiens) (UniProt P19793); test: TOX21_TR_RXR_BLA_Antagonist_Followup_ratio: Tox21 Thyroid Hormone Receptor beta Retinoid X Receptor alpha (RXRa) Antagonism Beta-lactamase (BLA) Follow-Up Assay, Ratio (AID 2283972)
Retinoic acid receptor RXR-alpha (Homo sapiens), sequence (P19793 whole entry, looked up): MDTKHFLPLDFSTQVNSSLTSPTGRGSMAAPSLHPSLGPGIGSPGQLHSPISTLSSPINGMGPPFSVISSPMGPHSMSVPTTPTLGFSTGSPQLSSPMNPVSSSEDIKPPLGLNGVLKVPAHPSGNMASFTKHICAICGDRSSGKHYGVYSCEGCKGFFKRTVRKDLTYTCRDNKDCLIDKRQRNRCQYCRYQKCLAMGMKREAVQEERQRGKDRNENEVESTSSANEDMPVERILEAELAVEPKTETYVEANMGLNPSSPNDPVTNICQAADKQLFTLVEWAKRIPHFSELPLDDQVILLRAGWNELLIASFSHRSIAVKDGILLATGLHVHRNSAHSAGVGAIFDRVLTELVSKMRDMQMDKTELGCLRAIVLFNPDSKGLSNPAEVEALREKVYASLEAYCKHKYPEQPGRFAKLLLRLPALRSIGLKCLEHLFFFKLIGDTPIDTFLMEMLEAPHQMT
Outline: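 RXRa-UAS-bla HEK293T cells, 2,500/well in phenol red-free DMEM with 2% charcoal-stripped FBS, 5 h attachment, then compounds (11 concentrations, triplicate) for 16 h at 37C; FRET-B/GCCF4-AM substrate 2 h RT; 460:530 nm ratio, loss of signal vs DMSO.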

[18] = TOX21_TR_RXR_BLA_Antagonist_Followup_viability: Viability Assessment in the Tox21 Thyroid Hormone Receptor beta Retinoid X Receptor alpha (RXRa) Antagonism Beta-lactamase (BLA) Follow-Up Assay (AID 2283979)
Outline: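 Follow-up compounds (11 concentrations, triplicate) were incubated 16 h at 37C/5% CO2 with HEK293T RXRa-bla cells seeded at 2,500/well in charcoal-stripped-serum medium. ATP content by CellTiter-Glo luminescence gave viability; curves fitted in both directions against DMSO.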

[19] = TOX21_p53_BLA_p5_viability: Viability Assessment in the Tox21 HCT-116 p53 Agonism Beta-lactamase Assay, Phase 5 (AID 2283600)
Outline: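 HCT-116 p53 beta-lactamase reporter cells, 4000/well, were exposed to compound (pin transfer, 217-fold dilution) for 16 hours at 37C. Cellular ATP was read by CellTiter-Glo luminescence after 30 min at room temperature.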

[20] = CCTE_Harrill_HTTr_Viability_MCF7: CCTE's 6-hour Cell Viability Assessment for the High-Throughput Transcriptomics (HTTr) Platform, in MCF-7 cells cultured in DMEM + 10% fetal bovine serum, Harrill Lab (AID 2284010; active means hit-call score of the fitted dose curve at least 0.9, where 1 is the maximum; inactive means score below 0.9)
Outline: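 Membrane integrity was scored by high-content imaging of propidium iodide dye exclusion after a 6 h exposure across an eight-point dilution series. Data were fitted bidirectionally relative to DMSO as negative control and baseline.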

[21] = CCTE_Harrill_HTTr_Apoptosis_MCF7: CCTE's 6-hour Apoptosis Assessment for the High-Throughput Transcriptomics (HTTr) Platform, in MCF-7 cells cultured in DMEM + 10% fetal bovine serum, Harrill Lab (AID 2284011; active means hit-call score of the fitted dose curve at least 0.9, where 1 is the maximum; inactive means score below 0.9)
Outline: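 MCF-7 cells in DMEM + 10% FBS exposed 6 h to chemicals over an eight-point dilution series. Caspase-3/7 activation imaged by high-content CellEvent Green staining; fitted bidirectionally versus DMSO.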

[22] = CCTE_Harrill_HTTr_CellCount_MCF7: CCTE's Cell Proliferation Assessment for the High-Throughput Transcriptomics (HTTr) Platform, Harrill Lab (AID 2284012);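 further: intended direction is loss of nuclei count meaning fewer cells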
Outline: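 MCF-7 cells were exposed for 6 h to an eight-point dilution series; Hoechst-labeled nuclei were counted by high content imaging. Curves were fitted bidirectionally against DMSO as negative control and baseline, with signal loss indicating reduced cell count.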

PGR (gene 5241) [23] = molecular target: PGR (gene 5241) (UniProt P06401); test: TOX21_PR_BLA_Followup_Agonist_ratio: Tox21 HEK293 Progesterone Receptor (PR) Agonism Beta-lactamase Follow-Up Assay, Ratio (AID 2283933)
Outline: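 PR-UAS-bla HEK293T cells (GAL4-UAS beta-lactamase reporter) in medium with 2% charcoal-stripped FBS received compounds after 6 hr at 37C, then incubated 16 hr. LiveBLAzer FRET substrate added, 2 hr room temperature; cleaved/uncleaved (ch2/ch1) ratio fitted upward versus DMSO.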

Measured: AC50

C=CC[C@]1(O)CC[C@H]2[C@@H]3CCC4=CC(=O)CCC4=C3C=C[C@@]21C
not listed: [19] | [20] | [21] | [22] | PGR (gene 5241) [23]
inactive: all other assays above

CCCCCCCCCCCCN=C(N)N
inactive: [1] | [2] | [3] | [4] | [5] | [6] | [19] | [7] | [20] | [21] | [22]

NC(=O)CS(=O)C(c1ccccc1)c1ccccc1 (stereo not drawn)
inactive: [1] | [2] | [3] | [4] | [6]

CC(=O)O[C@H]1CC[C@@]2(C)C(=CC[C@@H]3[C@@H]2CC[C@]2(C)C(=O)CC[C@@H]32)C1
not listed: [6] | [7] | [14] | THRB (gene 7068) [15] | THRB (gene 7068) [16] | [17] | [18] | [20] | [21] | [22]
inactive: all other assays above

CC(C)(O)[C@@H]1[C@H]2OC(=O)[C@@H]1[C@]1(O)C[C@H]3O[C@]34C(=O)O[C@H]2[C@]14C (tested in a mixture with another compound)
inactive: [1] | [2] | [3] | [4] | [5] | [6] | [7]

Nc1c(Br)cc([N+](=O)[O-])cc1[N+](=O)[O-]
inactive: [1] | [2] | [3] | [4] | [5] | [19]

O=[N+]([O-])c1ccc([As](=O)(O)O)cc1
inactive: [1] | [2] | [3] | [4] | [5] | [19] | [7]

C[C@@H](Cc1ccccc1)NCCC(c1ccccc1)c1ccccc1
active: [5] 12.5 µM
inactive: [1] | [2] | [3] | [4] | [19] | [7]

Oc1cc(Cl)cc(Cl)c1
active: [2] 79 µM | [6] 85.2 µM
inactive: [1] | [3] | [4] | [5] | [7]

O=[N+]([O-])C(Br)Br
inactive: [1] | [2] | [3] | [4] | [6]

Clc1ccc([C@@H]2C[C@H]3CC[C@@H]2N3)cn1
inactive: [1] | [2] | [3] | [4] | [5] | [6] | [7]

Reference: PubChem BioAssay (EPA / NIEHS)
